The entries come from a sample that favours hits as a whole.
Cruzain noTriton = inhibitors of Trypanosoma cruzi cruzain without detergent; purified cruzain, Z-FR-AMC fluorescence, no detergent; P25779; 2.3% of 200,000 active; Potency, µM, for inactives: max response, negative = inhibition, hits mostly inhibitors;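 also: plate controls were enzyme without inhibitor for no effect and buffer without enzyme for full effect; nearly all actives have a fitted effect of over 40% in size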
Target sequence (P25779 123-467 limits assumed): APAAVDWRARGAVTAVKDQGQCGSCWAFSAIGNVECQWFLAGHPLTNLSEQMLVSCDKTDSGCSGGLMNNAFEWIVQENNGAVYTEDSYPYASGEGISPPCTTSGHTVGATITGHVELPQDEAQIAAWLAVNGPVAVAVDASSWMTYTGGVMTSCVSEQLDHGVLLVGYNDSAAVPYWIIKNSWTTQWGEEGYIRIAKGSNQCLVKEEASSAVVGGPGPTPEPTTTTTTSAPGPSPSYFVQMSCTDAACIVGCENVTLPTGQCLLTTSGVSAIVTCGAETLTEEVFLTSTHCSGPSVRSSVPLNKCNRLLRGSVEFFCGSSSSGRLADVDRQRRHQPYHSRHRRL
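Purified cruzain at 1.5 nM, pre-incubated 15 min with compound at room temperature in 100 mM sodium acetate pH 5.5, 5 mM DTT, 0.00005% Triton X-100. Reaction started with 2 uM Z-FR-AMC; AMC fluorescence increase over 60 s gives rate.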
Cruzain inh Det = inhibitors of Trypanosoma cruzi cruzain with detergent; purified cruzain, Z-FR-AMC fluorescence, 0.01% Triton; Potency, µM, without a hit: max response, negative = inhibition, hits mostly inhibitors; 0.43% of 200,000 active; AID 1478;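 also: plate controls were neutral wells for no effect and buffer without enzyme for full effect; nearly all actives have a fitted effect of over 40% in size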
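Detergent-containing run (0.01% Triton X-100) in acetate buffer pH 5.5 with 5 mM DTT: enzyme at 1.5 nM final, 15 min compound preincubation at room temperature, then 2 uM Z-FR-AMC substrate. Activity taken as 60 s fluorescence increase at 360/450 nm.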
Giardia FBPA inh = blocks Giardia fructose-bisphosphate aldolase activity | A8B2U2 | purified Giardia FBPA | Potency, µM (top dose mostly 59.6 µM), for the others: at the top dose activity, negative = inhibition, actives largely listed as inhibitors | 0.71% of 290,000 active | AID 2451; also: nearly all actives have a fitted effect of over 55% in size
Target sequence (A8B2U2 whole entry, looked up): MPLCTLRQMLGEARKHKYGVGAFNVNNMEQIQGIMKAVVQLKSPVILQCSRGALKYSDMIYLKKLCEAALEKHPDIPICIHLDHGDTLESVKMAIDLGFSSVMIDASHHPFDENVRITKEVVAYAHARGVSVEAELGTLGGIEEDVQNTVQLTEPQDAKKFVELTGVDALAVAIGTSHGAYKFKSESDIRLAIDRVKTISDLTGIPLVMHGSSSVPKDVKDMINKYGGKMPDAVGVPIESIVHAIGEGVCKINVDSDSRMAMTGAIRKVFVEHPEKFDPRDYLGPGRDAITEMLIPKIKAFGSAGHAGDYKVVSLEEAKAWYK
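Giardia FBPA (40 nM reagent) was preincubated 10 min at RT with compound (up to 57.5 uM final), then substrate plus GAPDH/TPI/NAD/arsenate coupling system with diaphorase/resazurin was added; resorufin fluorescence (525/598 nm) was read after 20 min.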
Active calls of the source: *; ? = inconclusive; . = not tested or not shown; [ ] = dose if it differs, or a comment. Calls follow the shape of the dose curve; as a rule, active = well fitted curve in the direction sought with a large enough effect; inconclusive = small, poorly fitted or top-dose-only effect, or another doubt; inactive = no such curve, though single readings can be large; an effect the other way counts as inactive or inconclusive. Unless noted, % is scaled to controls: 0 for no effect and ±100 for the full control effect; potency is read from the fitted curve at half-maximal effect.

SMILES | Cruzain noTriton | Cruzain inh Det | Giardia FBPA inh
O=C(O)CC1S/C(=N/N=C/C=C/c2ccccc2)NC1=O (stereo not given) | -3% | -17% | 7%
CC(C)CN1CCC(=O)N(C(CSc2ccc(Br)cc2)Cc2ccccc2)CC1 (stereo not given) | . | . | 0%
COc1cccc(C(=O)N2CCN(Cc3cc(Br)ccc3OC)CC2)c1 | 3% | 0% | -21%
Cc1ccc(-c2nc3sccn3c2Nc2ccccc2C)cc1 | 25µM* | -13% | .
CCCCOc1ccc(NC(=S)Nc2cc(C)nc(SCCCC)n2)cc1 | 25µM* | 0% | -1%
C#CCCCO/N=C1/C[C@@H](O)[C@@H](O)[C@@H]2[C@@H]3C(=O)N(C4CCCCC4)C(=O)[C@H]3CC[C@H]12 | . | . | -1%[12.9 µM]
CC(C)C(=O)Nc1nnc(SCC(=O)N2c3ccccc3CC2C)s1 (stereo not given) | 32µM* | 10µM* | 3%
Cc1ccc(NC(=O)c2ccc(OC(=O)COc3ccc(Cl)cc3C)cc2)cc1 | 13µM* | 7% | -1%
COc1ccccc1Oc1ccc2c(c1)C(=O)N(c1ccc(O)cc1)C2=O | 20µM* | 1% | -1%
Cn1c(SCc2ccc(F)cc2)nc2ccc(C(=O)NCc3cccc(Cl)c3)cc21 | -15% | -3% | .
O=C(CSc1nc2c(cnn2-c2ccc(F)cc2)c(=O)[nH]1)N1CCCCC1 | -13% | -2% | -13%
CCN(CC)C(=S)SCC(=O)Nc1nc(-c2ccccc2)c(-c2ccccc2)o1 | 32µM* | -2% | 8%
O=C1OC2C[C@H]1[C@@H]1C(=O)N(Cc3ccccc3)CCC1C2I (stereo not given in full) | -3% | 2% | -2%
COC(=O)c1ccc(-n2c(C)cc(-c3csc(NC(=O)c4ccc(S(=O)(=O)N(C)C)cc4)n3)c2C)cc1 | 4µM* | -2% | -9%
O=C(CCN1CCc2ccccc2C(c2ccccc2)C1)c1ccc2c(c1)OCCO2 (stereo not given) | 16µM* | 28µM* | -15%
CCOC(=O)CCCc1ccc(/C(C)=N/NC(=S)NC)cc1 | . | . | -9%
COc1ccc(/C=N/Nc2nc(C)cc(-c3ccccc3)n2)cc1OC | . | . | -10%
COc1ccccc1CNc1ccc(-c2nc(C(C)C)no2)cc1[N+](=O)[O-] | ? | -4% | .
CN(C)C(=O)COc1ccc2cc(-c3ccccc3)c(=O)oc2c1 | ? | 28µM* | 6%
CCN1CCN(C(=O)c2c(C)nn(-c3ccc(F)cc3)c2-n2cccc2)CC1 | -15% | -2% | .
CCOC(=O)Cn1nc(-c2ccccc2)nc1-c1ccccc1 | 4% | -3% | -5%
CCOc1ccc(C2C(C#N)=C(N)N3C(=C2C#N)Sc2ccccc23)cc1 (stereo not given) | ? | -10% | -7%
COc1cc(NC(=O)c2cccs2)c(C(=O)OCC(=O)c2cc(C)n(-c3ccc(F)cc3)c2C)cc1OC | 4µM* | -2% | 6%
CC(=O)Nc1ccc(N/C=C2/CCCC2=O)cc1 | . | . | -12%
Cc1ccc(C(=O)c2sc(Nc3ccc(F)cc3)c(C#N)c2N)cc1 | ? | -9% | .
SMILES | Cruzain noTriton | Cruzain inh Det | Giardia FBPA inh
CCC(Nc1ccc(-c2nc(-c3ccco3)no2)cc1[N+](=O)[O-])c1ccccc1 (stereo not given) | ? | -9% | .
COc1ccc(S(=O)(=O)n2nc(OC(=O)c3ccccc3)cc2N)cc1 | -16% | -15% | 14%
CCOC(=O)C1CCN(c2nc3c(S(=O)(=O)c4ccccc4)nnn3c3ccc(Cl)cc23)CC1 | 0% | -4% | .
CCC(=O)OC1(C)C(=O)C=C2C=C(CCCNC(=O)OC(C)(C)C)OC=C2C1=O (stereo not given) | 2% | -3% | -9%
Cc1cccc2nc(CSc3nc4ccc([N+](=O)[O-])cc4[nH]3)c(Br)n12 | 3.2µM* | -7% | 2%
COc1ccc(-c2ccc3c(n2)CCCN3C[C@H](O)CN2CCCc3nc(C)c(C)cc32)cc1 | . | . | -18%[12.9 µM]
CC1CC=CC2C1C(=O)N(Cc1ccccc1)C2c1ccc(C(F)(F)F)cc1 (stereo not given) | . | . | -4%
Cc1[nH]c2ccccc2c1C(=O)CSc1nc2cc(S(=O)(=O)N3CCCCC3)ccc2o1 | 25µM* | 1% | -3%
COc1ccccc1CNC(=O)C1CCN(S(=O)(=O)Cc2ccccc2)CC1 | 2% | -2% | .
CCOC(=O)N1CCN(Cc2ccc(O)c3ncccc23)CC1 | . | . | -9%
Cn1c2ccccc2c2cc(/C=N/NC(=O)c3cc(O)cc(O)c3)ccc21 | . | . | -11%
CCOC(=O)c1cccc(NC(=O)c2cc(-c3ccc(Cl)s3)nc3ccccc23)c1 | -8% | 1% | .
CN(C)CCNc1oc(/C=C/c2ccccc2)nc1C#N | 25µM* | -29% | 2%
COc1cccc(NC(=O)c2ccc3c(c2)OCO3)c1 | . | . | 4%
O=C1CSC(c2nn(-c3ccccc3)cc2-c2cc3ccccc3oc2=O)N1Cc1ccco1 (stereo not given) | ? | 25µM* | -4%
CCCC(=O)Nc1nc(C)c(-c2csc(Nc3cc(OC)ccc3OC)n2)s1 | -21% | -4% | -10%
O=C(Nc1ccccn1)C(=O)Nc1ccccn1 | . | . | 1%
CC(C)c1cc2c(c(O)c1O)[C@@]13CCCC(C)(C)C1CC2OC3=O (stereo not given in full) | . | . | 5µM*
C[C@@H]1NCC[C@H](CC(=O)O)[C@H]1CC(=O)O | 2% | 2% | .
N#CCC(=N)N1CCN(c2ccc(Cl)cc2)CC1 | 13µM* | -1% | -7%
Cc1ccccc1C(=O)Nc1nnc(-c2ccncc2)o1 | . | . | 7%
CCCN1CCN(c2ncnc3sc(C(=O)Nc4cccc(Cl)c4C)c(C)c23)CC1 | 16µM* | 2.2µM* | .
COc1cccc(-c2nn(-c3ccccc3)cc2/C=C\C(=O)c2cccs2)c1 | 13µM* | 3% | -6%
O=C1c2ccccc2C(=O)N1c1cccc(-c2csc(Nc3ccc4c(c3)OCO4)n2)c1 | 5µM* | 0% | -18%
CC(CNC(=O)c1ccc2c(c1)nc1n2CCCCC1)c1ccccc1 (stereo not given) | -13% | -1% | .
SMILES | Cruzain noTriton | Cruzain inh Det | Giardia FBPA inh
CCOc1cc(C(=O)Nc2ccc3oc(-c4ccc(F)cc4Cl)nc3c2)cc(OCC)c1OCC | 4% | -2% | .
Cc1ccc(C(=O)CN2CCC(NC(=O)C3CCCCC3)CC2)cc1 | ? | 25µM* | 3%
C=CCNc1sc(C(=O)c2ccccc2)c(N)c1-c1nc2ccccc2s1 | 7.9µM* | -1% | 1%
Cn1cc(C(=O)NCCc2ccc(Cl)cc2)c(=O)c2cc(S(=O)(=O)N3CCOCC3)ccc21 | -8% | 0% | .
O=C(O)C/C(=C\c1ccccc1)C(=O)O | 2% | 3% | .
CCCS(=O)(=O)c1ncc(Cl)c(C(=O)N2CCN(c3ccc(OC)cc3)CC2)n1 | 1% | -5% | .
